Assay results as given in the supplement of paper PMC9135407.
Where a name gives a salt, the structure may show the parent alone. The whole screen tested about 5,800 compounds, of which about 620 (11%) showed activity. The full list was thinned out, with actives kept by preference. A number with no mark means an inactive call.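 How the source made its calls: active = score above a cut-off or among the top three wells of a plate; in these data no inactive exceeds 0.85.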

Tested on: primary human hepatic stellate cells (donor 1)
Test: scaled lipid accumulation score (0 = DMSO-like, 1 = nortriptyline-like); higher = stronger HSC inactivation (lipid re-accumulation), active = hit call of the paper
Settings: 48 h
[1] = library stock concentration: 80 uM
[2] = library stock concentration: 400 uM
[3] = library stock concentration: 2 mM
[4] = library stock concentration: 3.33 mM
[5] = library stock concentration: 10 mM
[6] = library stock concentration: 1 mM

O=C1NCCc2[nH]c(-c3ccncc3)cc21
scaled lipid accumulation score [1]: ≤ -0.016
scaled lipid accumulation score [2]: 0.1
scaled lipid accumulation score [3]: 0.125
scaled lipid accumulation score [4]: ≤ 0
scaled lipid accumulation score [5]: 0.19

CCCCCCCCCCCCCC(=O)O [Myristic Acid]
scaled lipid accumulation score [6]: ≤ 0

c1cn2cc(-c3ccc4cn[nH]c4c3)nc(Nc3ccc(N4CCOCC4)cc3)c2n1
scaled lipid accumulation score [4]: 1.04 (active)
scaled lipid accumulation score [5]: 0.944 (active)

Cn1c(=O)c(-c2c(Cl)cccc2Cl)cc2cnc(Nc3ccc(N4CCOCC4)cc3)nc21
scaled lipid accumulation score [5]: ≤ 0

c1cn2cc(-c3ccc4cn[nH]c4c3)nc(Nc3ccc(N4CCOCC4)cc3)c2n1 [Entospletinib] [listing 1 of 2 here]
scaled lipid accumulation score [3]: 1.2 (active)
scaled lipid accumulation score [5]: 1.21 (active)

Cc1cc(N2CCOCC2)ccc1Nc1nc(NC2CCCCC2)c2[nH]cnc2n1
scaled lipid accumulation score [4]: 0.091
scaled lipid accumulation score [5]: ≤ 0

c1cn2cc(-c3ccc4cn[nH]c4c3)nc(Nc3ccc(N4CCOCC4)cc3)c2n1 [Entospletinib] [listing 2 of 2 here]
scaled lipid accumulation score [1]: ≤ 0
scaled lipid accumulation score [2]: 0.023

c1nc2c(NC3CCCCC3)nc(Nc3ccc(N4CCOCC4)cc3)nc2[nH]1 [Reversine]
scaled lipid accumulation score [4]: ≤ 0

C[N+](C)(C)CCOP(=O)(O)OP(=O)([O-])OC[C@H]1O[C@@H](n2ccc(N)nc2=O)[C@H](O)[C@@H]1O [Citicoline]
scaled lipid accumulation score [5]: ≤ -0.027

C[N+](C)(C)CCOP(=O)(O)OP(=O)([O-])OC[C@H]1O[C@@H](n2ccc(N)nc2=O)[C@H](O)[C@@H]1O [Cytidine 5'-diphosphocholine sodium salt hydrate]
scaled lipid accumulation score [5]: ≤ -0.07

CO[C@H]1C=C[C@@]23c4cc5c(cc4CN(C[C@@H]2O)[C@H]3C1)OCO5 [Crinamine]
scaled lipid accumulation score [5]: 0.74

Cc1ccc(Nc2cc(-c3cccc(N4C(=O)c5ccccc5C4=O)c3)ncn2)cc1NS(C)(=O)=O
scaled lipid accumulation score [1]: 0.083
scaled lipid accumulation score [2]: ≤ -0.016
scaled lipid accumulation score [3]: ≤ -0.016
scaled lipid accumulation score [5]: 0.08

CCCCCC(O)/C=C/C1C(O)CC(O)C1CCCCC(CC(=O)O)OC (stereo not drawn) [3-methoxy Prostaglandin F1.alpha.]
scaled lipid accumulation score [6]: ≤ 0

CCCCCCCCCCCCCCC(=O)N[C@H]1CCOC1=O [N-pentadecanoyl-L-Homoserine lactone]
scaled lipid accumulation score [6]: ≤ 0

c1ccc2c(c1)CCC[C@H]2Nc1nc2ccccc2[nH]1 [NS8593 hydrochloride]
scaled lipid accumulation score [5]: 0.362

CCCCNC(=O)NS(=O)(=O)c1ccc(CO)cc1 [4-hydroxy Tolbutamide]
scaled lipid accumulation score [6]: 0.012

COc1ccc(NS(=O)(=O)c2ccc(I)cc2)cc1N1CCN(C)CC1
scaled lipid accumulation score [5]: 0.604

COc1ccc(NS(=O)(=O)c2sc3ccc(Cl)cc3c2C)cc1N1CCNCC1 [listing 1 of 2 here]
scaled lipid accumulation score [4]: 0.383

COc1ccc(NS(=O)(=O)c2sc3ccc(Cl)cc3c2C)cc1N1CCNCC1 [listing 2 of 2 here]
scaled lipid accumulation score [5]: 1.31 (active)
